# In PubChem BioAssay AID652105 (National Center for Advancing Translational Sciences (NCATS), 2013):
# Out of some 330,000 compounds screened, about 4,100 (1.2%) were called active. About 2% were inconclusive and are not listed. This is one part of a sample in which actives are shown more often than they occur. A number with no mark means an inactive call. How the source made its calls: active means max response of -50% or lower; inconclusive means between -30% and -50%; inactive means -30% or higher.
# Target: Phosphatidylinositol 5-phosphate 4-kinase type-2 alpha (Homo sapiens) (UniProt P48426)
# Experiment: qHTS for Inhibitors of phosphatidylinositol 5-phosphate 4-kinase (PI5P4K); further: value at the top dose of about 77 µM
# Conditions: PI5P4Kalpha enzyme, ADP-Glo luminescence, 60 min; stronger effect = lower value
# How it was run: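 Luminescence from ADP-Glo served as readout of PI5P4Kalpha activity in a qHTS format. Reaction: enzyme, substrate, compound, ATP at 5 microM final, 60 min at RT.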
# On the % scale 0 is the no-effect control and ±100 the full control effect.
# Sequence of Phosphatidylinositol 5-phosphate 4-kinase type-2 alpha (Homo sapiens) (P48426 whole entry, looked up): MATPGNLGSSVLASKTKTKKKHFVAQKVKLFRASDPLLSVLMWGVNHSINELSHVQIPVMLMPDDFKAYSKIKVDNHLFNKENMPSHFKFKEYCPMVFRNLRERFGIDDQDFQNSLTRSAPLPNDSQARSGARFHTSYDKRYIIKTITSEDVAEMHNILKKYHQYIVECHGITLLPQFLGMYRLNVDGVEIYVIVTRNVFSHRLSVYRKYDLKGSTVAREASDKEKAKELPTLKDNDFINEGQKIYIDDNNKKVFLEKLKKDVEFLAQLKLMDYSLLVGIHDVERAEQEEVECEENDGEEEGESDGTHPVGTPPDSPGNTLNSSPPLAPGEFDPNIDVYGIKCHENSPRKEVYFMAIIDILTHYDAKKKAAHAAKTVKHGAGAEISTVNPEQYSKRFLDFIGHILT
row,Compound,max response
1,O=C1NCN(c2ccccc2)C12CCN(C(c1cccs1)c1nnnn1C1CCCCC1)CC2 (stereo not drawn),-2.62%
2,COc1ccc(N2C(=O)/C(=C/c3ccco3)C(=O)NC2=S)cc1,-103% (active)
3,O=C(NC1CCCCC1)N1Cc2cc(N3CCCCC3)ccc2-n2nncc2C1,-0.829%
4,Cc1ccccc1N1C(=O)NC(=O)/C(=C\c2cc(C)n(C)c2C)C1=O,0.241%
5,S=C(NCCc1ccccc1)N1Cc2cc(N3CCOCC3)ccc2-n2nncc2C1,-1.37%
6,O=C1NC(=O)N(c2ccccc2)C(=O)/C1=C/c1ccc([N+](=O)[O-])s1,-72.2% (active)
7,CCOC(=O)CNC(=O)N1Cc2cc(N3CCCCC3)ccc2-n2nncc2C1,7.51%
8,COc1cc(C(=O)N2Cc3ccc(Br)cc3-n3nncc3C2)cc(OC)c1OC,-0.882%
9,COc1cccc(C(c2nnnn2-c2ccc3c(c2)OCCO3)N2CCC3(CC2)C(=O)NCN3c2ccccc2)c1OC (stereo not drawn),-0.4%
10,COc1cccc(N2C(=O)NC(=O)/C(=C\c3cn(C)c4ccccc34)C2=O)c1,5.95%
11,COc1ccc(C2C=C(C)Oc3c2c(=O)oc2ccccc32)cc1OC (stereo not drawn),1.36%
12,CC(C)CN1Cc2cc(N3CCCCC3)ccc2-n2nncc2C1,-0.0123%
13,c1cc2c(c(NC3=NCCCS3)c1)CCCC2,-10.3%
14,COc1cccc(N2C(=O)NC(=O)/C(=C\c3ccc([N+](=O)[O-])s3)C2=O)c1,-64.2% (active)
15,COC(=O)C[C@H]1CC[C@H]2NC[C@@H](O)COC[C@@H]2O1,-5.22%
16,C=CCN(CC=C)C(=O)Nc1ccc(OCC)cc1,-4.12%
17,O=c1c2ccccc2[nH]c(=S)n1-c1cccc(Cl)c1,-8.39%

row,Compound,max response
1,CCOC(=O)[C@]12Cc3ccccc3[C@H]1N(C1CCCCC1)C(=O)c1cc(OC)ccc12,-1.4%
2,COC(=O)CN(CCCl)P1(=O)OCCCN1CCCl (stereo not drawn),-2.26%
3,COc1ccc2c(c1)NP(=S)(c1ccccc1)N2 (stereo not drawn),-27.5%
4,c1ccc(N2Cc3ccccc3-n3nncc3C2)nc1,-2.17%
5,Cc1cccc(N2C(=O)NC(=O)/C(=C\c3cnn(-c4ccccc4)c3)C2=O)c1,-69.1% (active)
6,Cc1ncoc1C(=O)NCC1=C(c2cccc3ccccc23)C[C@@H]2CC[C@H]1N2Cc1ccco1,7.08%
7,CCn1cc(CN2CCCC(C(=O)c3cccc(C(F)(F)F)c3)C2)cn1 (stereo not drawn),5.27%
8,CCC(=O)c1ccc(OCC(=O)N2CCN(CC(=O)Nc3ccc(C)cc3)CC2)cc1,1.24%
9,CC(=CCOc1ccc2ccc(=O)oc2c1)C1=CC(=O)C(C)(C)O1,4.71%
10,C=CCN1C(=O)NC(=O)/C(=C/c2ccc(OCC(=O)Nc3ccc(C)cc3)cc2)C1=O,-72.6% (active)
11,O=C1CC(=O)N(Cc2ccccc2)C(=O)N1CCCCCCN1C(=O)CC(=O)N(Cc2ccccc2)C1=O,-68.4% (active)
12,O=P(OC1=CCCCC1)(c1ccccc1)c1ccccc1,1.07%
13,Cc1c(C(=O)O)cccc1-n1c(C)cc(/C=C2\C(=O)NC(=O)N(c3ccc4c(c3)OCO4)C2=O)c1C,-18.8%
14,O=C(CN1CCCC1=O)NCCc1ccccc1,1.78%
15,CCOC(=O)[C@]12Cc3cc(OC)ccc3[C@H]1N(C(C)C)C(=O)c1ccccc12,1.48%
16,O=c1c2ccccc2nc(CBr)n1-c1ccc(Cl)cc1,-9.65%
